# aGal spleen mod: inhibits or activates alpha-galactosidase in human spleen homogenate. human spleen homogenate, 4MU-alpha-Gal fluorescence, 40 min. Potency, µM (doses to about 80 µM), inactives show at the top dose activity change, negative = inhibition, usual class: inhibitors. hit rate 0.008% among 240,000;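 note: potency is the fitted concentration of half-maximal effect; 0% = enzyme with vehicle and -100% = no enzyme basal signal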
#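 Human spleen homogenate (1 ug) was the enzyme source, with 4-methylumbelliferyl-alpha-D-galactopyranoside (1 mM final) in pH 5.0 citrate buffer with 0.01% Tween-20. Compounds were titrated; after 40 min at 37C, NaOH/glycine stop, 4-MU fluorescence read; AC50 from Hill fits.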
# GLA inh pH 4.5: inhibitors of human alpha-galactosidase A at pH 4.5; P06280; purified enzyme, 4-MU-alpha-Gal fluorescence, pH 4.5; activity change, negative = inhibition, % at 105 µM; 230,000 tested, under 10 active; AID 1467;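 note: 0% = full activity with enzyme and -100% = basal without enzyme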
# Target sequence (P06280 whole entry, looked up): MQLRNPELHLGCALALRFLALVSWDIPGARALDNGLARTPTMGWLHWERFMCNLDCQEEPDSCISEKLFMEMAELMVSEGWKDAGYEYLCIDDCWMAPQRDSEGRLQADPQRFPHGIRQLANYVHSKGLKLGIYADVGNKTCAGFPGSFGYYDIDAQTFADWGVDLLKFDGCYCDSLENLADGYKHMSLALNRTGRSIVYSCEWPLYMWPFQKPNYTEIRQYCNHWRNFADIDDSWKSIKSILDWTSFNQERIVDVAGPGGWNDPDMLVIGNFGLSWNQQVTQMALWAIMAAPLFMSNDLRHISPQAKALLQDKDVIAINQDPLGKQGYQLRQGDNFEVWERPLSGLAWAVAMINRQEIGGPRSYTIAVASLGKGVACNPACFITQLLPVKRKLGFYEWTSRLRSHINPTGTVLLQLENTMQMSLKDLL
# GAA spleen mod: lysosomal alpha-glucosidase (human) modulation. P10253. human spleen homogenate, 4-MU-alpha-glucoside fluorescence. Potency, µM (top dose mostly 79.9 µM), without a hit: top-dose activity change, negative = inhibition, hits mostly inhibitors. hit rate 0.006% among 240,000. AID 2112;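 note: potency is the fitted concentration of half-maximal effect; 0% = enzyme with vehicle and -100% = no enzyme basal signal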
#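 AC50 values come from Hill-equation fits of concentration-response data, normalized to no-enzyme and full-activity controls. Enzyme source: 1 ug human spleen homogenate; 1 mM fluorogenic 4-MU glucoside, pH 5.0 citrate buffer, 37 C, 40 min.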
# GAA inh: inhibitors of human lysosomal alpha-glucosidase; Potency, µM (series often up to 76.9 µM), for the others: at the top dose activity change, negative = inhibition, usual class: inhibitors; P10253; purified human GAA, 4-MU-alpha-glucoside fluorescence; hit rate 0.005% among 200,000;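 note: potency is the fitted concentration of half-maximal effect; plate controls were uninhibited enzyme wells for no effect and no-enzyme background for full effect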
#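 Endpoint fluorogenic read: 20 min room-temperature reaction of 4 nM human alpha-glucosidase with 400 uM 4-methylumbelliferyl-alpha-D-pyranoside, pH 5.0, quenched with 1M NaOH/1M glycine pH 10. AC50 from Hill modeling.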
# GAA glycogen mod: alters human alpha-glucosidase cleavage of glycogen. AID 2100. hit rate 0.38% among 300,000. recombinant GAA, glycogen substrate, Amplex Red glucose oxidase fluorescence. Potency, µM (titrated, usually from 76.4 µM), inactives show at the highest dose activity change, negative = inhibition, usual class: inhibitors. P10253;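 note: potency is the fitted concentration of half-maximal effect; 0% = full enzyme reaction and -100% = no-enzyme basal signal; the screen sought inhibitors and activators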
#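 Recombinant human enzyme (4 nM); glycogen substrate; 37 C, 40 min, pH 5.0. Readout: coupled glucose oxidase/Amplex Red fluorescence.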
# Starred values were filed as active, the others as inactive; ? = inconclusive; nt = no result shown; [ ] = remark or other dose. Rows were chosen to be rich in hits. Some 0.4% of all compounds tested hit in one or more screens of this group. Calls come from the whole dose curve; as a rule, active = well fitted curve in the direction sought with a large enough effect; inconclusive = small, poorly fitted or top-dose-only effect, or another doubt; inactive = no such curve, though single readings can be large; an effect the other way counts as inactive or inconclusive.
SMILES,aGal spleen mod,GLA inh pH 4.5,GAA spleen mod,GAA inh,GAA glycogen mod
COc1ccccc1N(O)C1CC(=O)N(c2ccc(F)cc2)C1=O (stereo not given),2.3%,10.2,-5.1%,2.2%,17.8µM*
OC[C@@H]1OC(O)[C@@H](O)[C@H](O)[C@@H]1O (stereo not given in full),1.8%,nt,-1.9%,nt,nt
Cc1cc(=O)c2c(O)c3c(O)cc(O)c4c5c(O)cc(O)c6c(O)c7c(=O)cc(C)c8c1c2c(c34)c(c65)c78,-11.9%,-7.5,-4.0%,nt,nt
C/C(CCC(=O)OC[C@@H]1O[C@H](C#Cc2ccccc2)C=C[C@@H]1Oc1ccc(C)cc1)=N/O[C@@H](C)c1cn([C@H]2COC[C@H]2O)nn1,5.8%[17.5 µM],nt,3.9%[17.4 µM],nt,nt
C/C(CC(=O)Nc1ccc(Cl)cc1Cl)=N\NC(N)=S,-1.1%,7.0,-3.9%,-5.3%,22.4µM*
C1=Cc2ccccc2Nc2ccccc21,4.2%,0.5,-9.1%,nt,15.7µM*
COC(=O)C1=CO[C@@H](C)[C@@H]2CN3CCc4c([nH]c5ccccc45)[C@@H]3C[C@H]12,6.0%,nt,4.8%,nt,nt
O=C(CSc1cn(CCNC(=O)c2cccc(C(F)(F)F)c2)c2ccccc12)Nc1ccc2c(c1)OCCO2,nt,nt,nt,nt,35.5µM*
Cc1cc(=O)[nH]c2ccc(S(=O)(=O)Nc3ccc(O)cc3)cc12,nt,nt,nt,nt,7.08µM*
CCn1c(-c2ccccc2)csc1=Nc1ccc(O)cc1,-2.1%,-3.8,nt,-5.7%,12.6µM*
Cc1ccccc1N1C(=O)CC(N(O)c2ccccc2)C1=O (stereo not given),-6.6%,4.4,-2.3%,-0.4%,3.95µM*
CNC(=O)C1C(=S)NC(N)=C(C#N)C1c1ccccc1 (stereo not given),2.1%,4.2,1.6%,0.6%,22.2µM*
O=C(/C=C\c1ccc(O)c(O)c1)O[C@@H]1C[C@](O)(C(=O)O)C[C@@H](O)[C@@H]1O,13.8%[29.1 µM],-4.0,1.6%[29.1 µM],nt,nt
CCN(CC)c1ccc(-c2nc3cnccn3c2NC2CCCC2)cc1,12.4%,-25.1,-6.6%,2.9%,9.92µM*
CCn1c2ccccc2c2cc(CN3CCN(Cc4cc(OC)ccc4O)CC3)ccc21,1.3%,-8.7,-1.3%,-14.6%,7.88µM*
CC1=C(C(=O)O)N2C(=O)[C@@H](NC(=O)[C@@H](N)c3ccccc3)[C@@H]2SC1,19.2%[29.1 µM],-0.8,2.2%[29.1 µM],nt,nt
Cc1ccc(-c2nc3ncccn3c2Nc2ccc3c(c2)OCO3)o1,-4.8%,8.3,3.5%,-1.7%,10µM*
O=C1CC(N(O)c2ccccc2)C(=O)N1c1cc(Cl)cc(Cl)c1 (stereo not given),1.2%,0.4,1.1%,-9.4%,22.2µM*
CCCCCCCC/C=C\CCCCCCCCCCCC(=O)O,3.7%,nt,-6.1%,nt,nt
COc1ccc(OC)c(NC(=O)NC2(C(F)(F)F)Oc3ccccc3O2)c1,-4.2%,2.5,2.1%,-0.1%,35.5µM*
CCOC(=O)c1c(/N=C/c2ccc(C)cc2O)sc2c1CCC2,1.8%,-4.0,-0.4%,2.3%,14.1µM*
CC(=Nc1ccccc1N)c1c(C)cc(=O)n(O)c1O,1.3%,nt,8.2%,nt,nt
NC(=O)c1ccc(-n2nnnc2SCC(=O)c2ccc(O)c(O)c2)cc1,-15.3%,-2.1,-22.4%,1.6%,?
COc1cc(C2C3=C(CCCC3=O)Nc3[nH]n(-c4ccccc4)c(=O)c32)ccc1O (stereo not given),?,-19.9,-11.6%,3.1%,28.2µM*
CCN(CC)S(=O)(=O)c1cc([N+](=O)[O-])ccc1NNC(=O)Nc1ccccc1OC,-1.2%,-4.1,-3.2%,5.7%,22.2µM*
SMILES,aGal spleen mod,GLA inh pH 4.5,GAA spleen mod,GAA inh,GAA glycogen mod
CCCn1c(CNC(=O)c2ccc(F)cc2)nc2ccccc21,nt,nt,nt,nt,15.7%[76.3 µM]
COc1ccc(-c2nc3c(c4c2C[C@H](c2ccccc2)OC4)CN(S(=O)(=O)c2ccc(NC(C)=O)cc2)CC3)c(C)c1,-3.6%[17.5 µM],-3.0,3.1%[17.4 µM],nt,nt
O=C(Nc1ccc(OCC(=O)N2CCN(S(=O)(=O)c3ccccc3)CC2)cc1)c1ccco1,-8.6%,-3.6,?,28.2µM*,-24.1%
Cc1cc(NC(=O)NC2(C(F)(F)F)Oc3ccc(Cl)cc3O2)no1 (stereo not given),-4.4%,-2.7,-2.2%,-1.1%,7.08µM*
CC(=O)Nc1nonc1NC(C)=O,-2.9%,-1.0,-4.5%,-10.5%,-4.4%
CC(=O)Nc1ccc(Nc2nc(-c3sc(NC(C)=O)nc3C)cs2)cc1,nt,nt,nt,nt,-2.0%[76.3 µM]
COc1cccc(CNc2ccc(Br)cn2)c1O,-3.0%,-21.6,-3.3%,-13.2%,?
O=C1NC(=O)/C(=C\c2ccc(O)cc2O)S1,-3.0%,1.3,-14.4%,?,2.82µM*
Oc1ccc(N2CCN(c3ncnc4sc5c(c34)CCC5)CC2)cc1,16.7%,5.3,-4.3%,-0.3%,14µM*
CC(C)CC(=O)NC(NC(=S)Nc1sc2c(c1C#N)CCCC2)C(Cl)(Cl)Cl (stereo not given),12.7%,-8.7,1.4%,-7.5%,28.2µM*
CCOc1cc(C2C3=C(CCCC3=O)N(C)C3=C2C(=O)CCC3)cc(Cl)c1O,-0.6%,2.3,-0.2%,-4.4%,?
Cc1ccc(Nc2c(-c3ccc(C)o3)nc3ncccn23)cc1,0.7%,-5.8,6.2%,nt,?
C[C@@H]1CC[C@H]2C(=O)O[C@H](CN=[N+]=[N-])CN2[C@@H]1c1ccc(Br)cc1,5.5%[17.5 µM],nt,-2.1%[17.4 µM],nt,nt
CC(C)C[C@@H](/C=C/S(C)(=O)=O)NC(=O)[C@H](CC(C)C)NC(=O)[C@H](CC(C)C)NC(=O)OCc1ccccc1,13.2%,nt,0.5%,nt,nt
COc1ccc(Nc2nc3c([nH]2)c(=O)[nH]c(=O)n3C)cc1,3.3%,6.8,-4.0%,-1.5%,10µM*
Cc1ccc(C(=O)C(NC(=O)c2ccco2)Nc2sc3c(c2C(N)=O)CCCC3)cc1 (stereo not given),-2.6%,-5.8,-10.5%,-6.8%,24.9µM*

# Screening data: PubChem BioAssay, National Center for Advancing Translational Sciences (NCATS)
